Bioassay records from PubChem BioAssay.
Only some compounds are listed: those with a hit (about 3.2% of all), similar ones and a draw of the others.
CHT PAM: allosteric activators of human choline transporter CHT | AID 488977 | B-score at 10 µM | hit rate 0.49% among 310,000 | CHT-expressing cells, membrane potential dye, choline EC20; hits give high values; LV-AA mutant CHT in HEK293 cells;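 active = initial fluorescence not abnormally high and integrated response B-score, plate-corrected, over 3 SD above library mean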
Target sequence (Q9GZV3 whole entry, looked up): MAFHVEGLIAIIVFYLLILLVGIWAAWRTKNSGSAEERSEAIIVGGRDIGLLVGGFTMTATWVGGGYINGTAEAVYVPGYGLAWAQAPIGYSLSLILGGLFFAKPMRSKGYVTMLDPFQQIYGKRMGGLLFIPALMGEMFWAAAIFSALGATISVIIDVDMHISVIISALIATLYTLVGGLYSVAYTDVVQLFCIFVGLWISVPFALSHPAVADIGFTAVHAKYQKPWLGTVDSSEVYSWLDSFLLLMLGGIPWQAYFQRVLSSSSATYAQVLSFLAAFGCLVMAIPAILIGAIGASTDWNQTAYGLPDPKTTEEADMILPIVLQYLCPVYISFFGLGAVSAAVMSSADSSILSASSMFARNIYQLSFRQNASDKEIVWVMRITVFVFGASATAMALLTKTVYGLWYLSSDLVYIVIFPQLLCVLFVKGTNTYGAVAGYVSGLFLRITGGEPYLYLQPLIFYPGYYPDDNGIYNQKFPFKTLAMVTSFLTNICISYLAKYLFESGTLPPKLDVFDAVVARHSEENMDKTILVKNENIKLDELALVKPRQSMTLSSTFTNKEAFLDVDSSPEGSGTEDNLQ
CHT block: human CHT choline transport inhibition; CHT-expressing cells, membrane potential dye, choline response; hits give low values; B-score at 10 µM; Q9GZV3; hit rate 0.86% among 310,000; AID 488975;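 active = B-score over 3 SD under the library average, and starting fluorescence ratio not unusually high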;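 note: choline stimulus applied at its EC90 after an EC20 pre-addition; B-score computed on integrated fluorescence ratio after choline addition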
PHOSPHO1 block: PHOSPHO1 (human) inhibition | Q8TCT1 | recombinant PHOSPHO1, absorbance phosphatase assay | inhibition, % at 13.3 µM | hit rate 1.1% among 290,000 | AID 1565; in the data active = inhibition above about 60%
ANO1 activ: activators or potentiators of mouse TMEM16A chloride channel; Q8BHY3; HEK293 TMEM16A/YFP-H148Q/I152L, iodide quench fluorescence; hits give low values; B-score at 10 µM; hit rate 0.3% among 340,000; AID 623877;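 active = fluorescence-ratio B-score plate-corrected deviation score at least 3 library SD below zero, with starting fluorescence score within 5 deviations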;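 note: channel opened by trigger with iodide after compound preincubation; score built on the fluorescence ratio of max minus min over baseline; more negative score means more quench and so TMEM16A activation or potentiation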
ANO1 block: blocks the mouse calcium-activated chloride channel TMEM16A; hit rate 1.2% among 310,000; normalized B-score (activity score, 25-100; higher = stronger inhibition) at 10 µM; Q8BHY3; AID 588511; HEK293 TMEM16A/YFP iodide influx fluorescence, ionomycin;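 active = ratio plate-corrected score three or more library SD toward inhibition, starting fluorescence score within five deviations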;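 note: score derived from kinetic fluorescence span divided by baseline fluorescence per well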
HDAC3 inhib: inhibitors of human histone deacetylase 3; O15379; recombinant HDAC3, fluorogenic peptide/trypsin coupled, fluorescence; inhibition, % at 8.3 µM; hit rate 0.15% among 320,000; AID 2718; in the data active = inhibition above about 26%, passing the limit was not always enough; inconclusive = no clear call, values can overlap the other calls
* hit, by the source's call; i = inactive; ? = inconclusive; . = no result given.

SMILES	CHT PAM	CHT block	PHOSPHO1 block	ANO1 activ	ANO1 block	HDAC3 inhib
CC(=O)Nc1ccc(OCC[n+]2cccc(C(N)=O)c2)cc1	i	i	36	i	i	-1
CCn1ncc(Cl)c1C(=O)NC(=S)Nc1ccccc1Br	i	i	37	i	i	-1
c1ccc(-c2nn3c(Cn4cnc5ccccc54)nnc3s2)cc1	i	i	66*	i	i	10
Cc1nnc(SCC(=O)c2c(N)n(C3CC3)c(=O)[nH]c2=O)n1C	.	.	.	i	.	-11
CCOC(=O)c1c(C)c(C(=O)Nc2ccccc2)c(C)n1CC	i	i	3	i	i	6
CCN(Cc1ccccc1)C(c1cc2ccc(C)cc2[nH]c1=O)c1nnnn1CCOC (stereo not drawn)	i	i	99*	i	i	3
Cc1ccccc1CC(=O)N1CCN(S(=O)(=O)c2cccs2)CC1	i	i	18	i	i	-9
CCOC(=O)CC(=O)CSc1ncnc2c1nnn2-c1ccc(F)cc1	i	i	3	i	i	61*
O=C(COC(=O)c1cc(=O)[nH]c2ccccc12)NC1CCCCCCC1	i	i	12	i	i	2
Oc1sc(C=Nc2ccc(F)cc2)c2ccccc12	i	i	65*	i	i	8
COc1ccc(-c2c[n+]3c(n2-c2ccccc2)CCCCC3)cc1	i	i	-25	i	i	.
Cc1cc(C(=O)COC(=O)c2ccc(NC(=O)CC#N)cc2)c(C)n1-c1ccc(OC(F)F)cc1	.	.	.	i	.	10
O=[N+]([O-])c1cc(C(F)(F)F)ccc1N/N=C/c1cc2ccccc2nc1Cl	i	i	7	.	i	?
COc1nccnc1NS(=O)(=O)c1ccc(NC(=S)NC(=O)c2cccnc2)cc1	i	i	48	i	i	.
CC(=O)NCCNC(=O)c1ccc(NC2=NC3CS(=O)(=O)CC3S2)cc1 (stereo not drawn)	i	i	42	-12*	i	4
CCOC(=O)C1=C(c2ccccc2)c2ccccc2OC1C(=O)OCC (stereo not drawn)	.	.	.	i	.	.
COc1cc(OC)cc(C(=O)/C=C2\Sc3ccccc3N2C)c1	i	i	7	i	i	13
O=C(Cc1cccs1)NCc1ccco1	i	i	-17	i	i	-1
CCN1CCN(CCCNC(=O)CS(=O)(=O)Cc2nc(-c3cccc(OC)c3)oc2C)CC1	i	i	29	i	i	0
Cc1ccc(NC(=O)C(NC2CCCc3ccccc32)c2ccccc2)cc1Cl (stereo not drawn)	i	i	9	i	i	-1
Cc1[nH]c2ccc(F)cc2c(=O)c1SC(F)(F)C(F)C(F)(F)F (stereo not drawn)	i	i	88*	i	i	10
Nc1ccn(Cc2ccccc2)n1	i	i	16	i	i	2
COc1ccc(C(=O)c2ccc(OC)c3cccc(O)c23)cc1OC	i	i	83*	i	i	11
CCOC(=O)c1sc(NC(=O)CSc2nc(C)cc(-c3ccccc3)n2)c(C#N)c1C	i	i	88*	i	i	-1
CNC(=O)c1cc(OCC(F)(F)F)ccc1OCC(F)(F)F	i	i	61*	i	i	1
SMILES	CHT PAM	CHT block	PHOSPHO1 block	ANO1 activ	ANO1 block	HDAC3 inhib
C=C1C(=O)OC2C1CCC(C)=C1C(=O)C3OC3(C)C12 (stereo not drawn)	.	.	.	i	.	.
Clc1ccccc1-c1nnc2sc(-c3ccco3)nn12	i	i	41	i	i	-2
CCCCCCCCN1[C@@H](CC(=O)OCC)c2cc(F)ccc2S1(=O)=O	i	i	.	i	25*	13
COC(=O)c1ccc(OC(=O)c2cccnc2)cc1	i	i	-8	i	i	42*
Cc1cccc(NC(=S)NNC(=O)c2ccc(Br)o2)c1	i	i	88*	i	i	4
COc1ccc(N2CCN(C(c3cccs3)C(C)NC(=O)C(=O)N3CCOCC3)CC2)cc1 (stereo not drawn)	i	i	65*	i	i	-7
C=C1c2cc(C)ccc2NC(=O)N1c1ccc(C)cc1	i	i	73*	i	i	-1
CC(=O)C[C@@H](O)CC(=O)[C@H]1OC(=O)CCCCCc2ccccc21	.	.	.	i	.	-3
N#C/C(=C\c1cccs1)Sc1nc2ccccc2s1	i	i	4	-20*	i	6
COc1ccc(C2CC(=O)C=C(NCc3ccc4c(c3)OCO4)C2)cc1 (stereo not drawn)	i	i	61*	i	i	-2
Cc1ccc(NC(=O)CSCC(=O)N=c2sccn2C)cc1	i	i	.	i	i	-5
O=C(NCc1n[nH]c(=S)n1-c1ccc(F)cc1)c1ccc(S(=O)(=O)N2CCCC2)cc1	i	i	96*	i	i	22
CCCn1c(SCC(=O)c2ccc(CC)cc2)n[nH]c1=O	i	i	82*	i	i	-5
Cc1cc(C)cc(C(=O)NCC(=O)OCC(=O)Nc2ccc(C)cc2Br)c1	i	i	46	-4.6*	i	1
CC(C)(C)C(=O)NC(=S)NNC(=O)c1ccc(-c2ccccc2)cc1	i	i	-78	-10*	100*	1
CSc1nc(-c2ccco2)nn1C(=O)c1ccco1	i	i	-6	i	i	72*
COc1ccc(CNC(=O)Cc2c(C(=O)O)[nH]c3ccccc23)c(OC)c1	i	i	23	i	i	-3
CCN(CC)CCCNc1nc(SC)nc2sc3c(c12)CCN(C)C3	7.1*	i	23	.	i	-15
O=C(c1ccc(COc2ccc(Br)cc2)o1)N1N=C(C(F)F)CC1(O)C(F)F (stereo not drawn)	i	i	0	i	i	15
c1ccc(N(c2ccccc2)c2nc(-n3ccnc3)nc(-n3ccnc3)n2)cc1	i	i	18	i	i	-2
COc1ccc(CCNC(=O)C(C)Sc2ccccc2)cc1OC (stereo not drawn)	i	i	60*	i	i	-1
CCOc1ccc(-c2nc(N)ncc2Oc2ccccc2Br)c(O)c1	i	i	-14	i	i	5
COc1ccc(C)cc1NC(=O)CSc1nnnn1Cc1ccccc1	i	i	-3	.	i	-2
